From PubChem BioAssay AID1159580 (chemical genetic matrix, 2015)
The campaign covered roughly 5,500 compounds. About 2,000 (36%) were called active. Another 18% or so got no clear call; they are omitted. Rule as the data show it: active = normalized growth mostly below about 0.91 (no sharp cut-off); inconclusive = no clear call, values can overlap the other calls; inactive = mostly above about 0.92. This is one part of the list.

Experiment: chemical genetic growth profiling, strain panel (AID 1159580);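 also: tested at 20 µM; growth read once vehicle control cultures reached saturation at 30 °C; 1 = growth at the plate median or of vehicle wells; lower values mean less growth of the strain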
Details: growth OD

Measured: normalized growth

CC(C)CC1NC(=O)NC1=O (stereo not drawn)
inactive: S. cerevisiae deletion strains, locus YAL013W, strain DEP1, stronger effect = lower value 1.02 | S. cerevisiae deletion strains, locus YBR229C, strain ROT2, stronger effect = lower value 1.01 | S. cerevisiae deletion strains, locus YDL101C, strain DUN1, stronger effect = lower value 1 | S. cerevisiae deletion strains, locus YDL134C, strain PPH21, stronger effect = lower value 1.05 | S. cerevisiae deletion strains, locus YDR150W, strain NUM1, stronger effect = lower value 1.01 | S. cerevisiae deletion strains, locus YEL061C, strain CIN8, stronger effect = lower value 1.02 | S. cerevisiae deletion strains, locus YGR078C, strain PAC10, stronger effect = lower value 1.01 | S. cerevisiae deletion strains, locus YGR229C, strain SMI1, stronger effect = lower value 1.01 | S. cerevisiae deletion strains, locus YHR030C, strain SLT2, stronger effect = lower value 1.04 | S. cerevisiae deletion strains, locus YHR087W, strain rtc3, stronger effect = lower value 1.02 | S. cerevisiae deletion strains, locus YJR043C, strain POL32, stronger effect = lower value 1.01 | S. cerevisiae deletion strains, locus YJR075W, strain HOC1, stronger effect = lower value 1.02 | S. cerevisiae deletion strains, locus YLR039C, strain RIC1, stronger effect = lower value 1 | S. cerevisiae deletion strains, locus YLR058C, strain SHM2 (second series), stronger effect = lower value 0.998 | S. cerevisiae deletion strains, locus YLR085C, strain ARP6, stronger effect = lower value 1.07 | S. cerevisiae deletion strains, locus YLR262C, strain YPT6, stronger effect = lower value 1 | S. cerevisiae deletion strains, locus YML094W, strain GIM5, stronger effect = lower value 1.03 | S. cerevisiae deletion strains, locus YMR219W, strain ESC1, stronger effect = lower value 1.01 | S. cerevisiae deletion strains, locus YMR263W, strain SAP30, stronger effect = lower value 1.01 | S. cerevisiae deletion strains, locus YMR307W, strain GAS1, stronger effect = lower value 1.02 | S. cerevisiae deletion strains, locus YNL153C, strain GIM3, stronger effect = lower value 1.01 | S. cerevisiae deletion strains, locus YNL298W, strain CLA4 (second series), stronger effect = lower value 0.984 | S. cerevisiae deletion strains, locus YNL322C, strain KRE1, stronger effect = lower value 1.02 | S. cerevisiae deletion strains, locus YNR030W, strain Alg12, stronger effect = lower value 1.02 | S. cerevisiae deletion strains, locus YPL055C, strain LGE1, stronger effect = lower value 1.07 | S. cerevisiae deletion strains, locus YPL241C, strain CIN2, stronger effect = lower value 1.02 | S. cerevisiae deletion strains, locus YPR135W, strain CTF4, stronger effect = lower value 1.13 | S. cerevisiae strains, strain wild type, stronger effect = lower value 1.02
